# Records with an inconclusive call do not appear. Active and inactive are the calls of the source. The calls were made as follows, unless noted: active = hit-call score of the fitted dose curve at least 0.9, where 1 is the maximum; inactive = score below 0.9.
# Key:
# [1] = ACEA_ER_80hr: ACEA Biosciences xCELLigence Real-Time Cell Analysis on Estrogen Receptor Agonism for Proliferation (AID 2282667; active = hit-call score of the fitted dose curve at least 0.9, where 1 is the maximum); conditions: T47D proliferation, impedance (xCELLigence), 80 h
# Method in brief: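 Impedance readout (RT-CES) of T47D proliferation at 80 h post-dose; gain of signal vs DMSO baseline. Compounds: 8 conc, 1:4 serial, top 100 uM final, ≤0.5% DMSO; biological duplicate.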
# [2] = APR_HepG2_CellCycleArrest_24hr: Apredica 24-hour HepG2 Assay for Cell Cycle Arrest (AID 2282905); conditions: imaging, actives raise or lower the signal;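 also: cell cycle arrest scored as ratio of 2N to 4N nuclear DNA content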
# Method in brief: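 Cell cycle arrest is scored from nuclear DNA content measured by high-content imaging of Hoechst 33342-stained HepG2 cells following 24-hour treatment at ten concentrations up to 200 uM, with DMSO as baseline.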
# [3] = APR_HepG2_NuclearSize_24hr: Apredica 24-hour HepG2 Assay for Nuclear Size (AID 2282907); conditions: high-content imaging, actives raise or lower the signal
# Method in brief: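 Compounds in DMSO (final 0.5%) were added to human HepG2 hepatoma cells at ten concentrations up to 200 uM for 24 hr. Fixed nuclei were stained with Hoechst 33342, and nuclear diameter was quantified from automated images.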
# [4] = APR_HepG2_CellLoss_24hr: Apredica 24-hour HepG2 Assay for Cell Loss (AID 2282908); conditions: high-content imaging;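 as to AC50: fit in both directions so a hit may be cell loss or gain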
# Method in brief: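 Cell number is quantified by fluorescence imaging of Hoechst 33342-stained nuclei following dosing at 0.39–200 uM in 0.5% DMSO. Curves are fitted in both directions from the DMSO baseline.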
# [5] = APR_HepG2_MicrotubuleCSK_24hr: Apredica 24-hour HepG2 Assay for Microtubule CSK Stabilty (AID 2282909); conditions: HepG2 microtubule cytoskeleton imaging, actives raise or lower the signal
# Method in brief: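 Steps: dose HepG2 for 24 h (0.39–200 uM, 0.5% DMSO); fix 30 min in 3.7% formaldehyde at room temperature; permeabilize; stain alpha-tubulin 60 min; image microtubule cytoskeleton at 20x. Signal change fitted in both directions relative to DMSO.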
# [6] = APR_HepG2_MitoticArrest_24hr: Apredica 24-hour HepG2 Assay for Mitotic Arrest (AID 2282910); conditions: high-content imaging, actives raise or lower the signal
# Method in brief: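 Compounds are dosed onto HepG2 cells across ten concentrations up to 200 uM for 24 hr. Cells are then fixed in 3.7% formaldehyde, permeabilised, and labelled for phospho-histone H3 and nuclei; images are scored by cell cycle analysis and fitted bidirectionally relative to DMSO.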
# [7] = APR_HepG2_MitoMembPot_24hr: Apredica 24-hour HepG2 Assay for Mitochondrial Membrane Potential (AID 2282911); conditions: imaging, actives raise or lower the signal
# Method in brief: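 HepG2, 24 hr dosing, 10 concentrations 0.39–200 uM, 0.5% DMSO final. Live-cell MitoTracker Red CMXRos 250 nM 30 min, then 3.7% formaldehyde fix. HCS fluorescence imaging, 20x; bidirectional fit vs DMSO baseline.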
# [8] = APR_HepG2_MitoMass_24hr: Apredica 24-hour HepG2 Assay for Mitochondrial Mass (AID 2282912); conditions: high-content imaging, actives raise or lower the signal
# Method in brief: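 The liver line HepG2 was dosed in duplicate across a 0.39–200 uM series, with final DMSO held at 0.5% v/v, and harvested at 24 hr. High-content imaging measured mitochondrial dye staining.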
# [9] = APR_HepG2_p53Act_24hr: Apredica 24-hour HepG2 Assay for p53 Activation (AID 2282913); conditions: high-content imaging, actives raise or lower the signal;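 also: p53 protein immunofluorescence averaged per cell in HepG2 with Hoechst nuclei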
# Method in brief: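 Read-out: Cy5 immunofluorescence for p53 in fixed, permeabilized HepG2, imaged by HCS with Hoechst-defined nuclei. Dosing was 24 hr at 0.39–200 uM in 0.5% DMSO. Curves were fitted bidirectionally relative to DMSO.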
# [10] = APR_HepG2_CellCycleArrest_72hr: Apredica 72-hour HepG2 Assay for Cell Cycle Arrest (AID 2282914); conditions: high-content imaging, actives raise or lower the signal
# Method in brief: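 HepG2, 72 hr exposure, 10-point 0.39–200 uM, duplicate, 0.5% DMSO final. Fix 3.7% formaldehyde 30 min RT, Triton X-100 0.5%, Hoechst 33342 2 ug/mL. ArrayScan 20x, six fields/well; DNA content per nucleus; bidirectional fit vs DMSO.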
SMILES,outcome [1],outcome [2],outcome [3],outcome [4],outcome [5],outcome [6],outcome [7],outcome [8],outcome [9],AC50 [10],outcome [10],AC50 [1],AC50 [4],AC50 [6],AC50 [8],AC50 [9],AC50 [2],AC50 [3],AC50 [7]
Nc1ccc2c(c1)C(=O)c1ccccc1C2=O,inactive,inactive,inactive,inactive,inactive,inactive,inactive,inactive,inactive,16.1 µM (active),–,–,–,–,–,–,–,–,–
CC(=O)OC/C=C(\C)CCC=C(C)C,inactive,inactive,inactive,inactive,inactive,inactive,inactive,inactive,inactive,–,inactive,–,–,–,–,–,–,–,–
COCCOC[C@H](CC1(C(=O)NC2CCC(C(=O)O)CC2)CCCC1)C(=O)Oc1ccc2c(c1)CCC2 (stereo not given in full),inactive,inactive,inactive,inactive,inactive,inactive,inactive,inactive,inactive,–,inactive,–,–,–,–,–,–,–,–
O=C(O)Cc1ccccc1Nc1c(Cl)cccc1Cl,–,inactive,inactive,inactive,inactive,inactive,inactive,inactive,inactive,–,inactive,50 µM (active),–,–,–,–,–,–,–
C=CCOC(=O)c1ccccc1C(=O)OCC=C,inactive,inactive,inactive,inactive,inactive,inactive,inactive,inactive,inactive,–,inactive,–,–,–,–,–,–,–,–
CC(=O)C(C)=CC1C(C)=CCCC1(C)C (stereo not given),inactive,inactive,inactive,inactive,inactive,inactive,inactive,inactive,inactive,–,inactive,–,–,–,–,–,–,–,–
CC(C)(C)c1cc(O)c(C(C)(C)C)cc1O,inactive,inactive,inactive,–,inactive,–,inactive,–,–,51.3 µM (active),–,–,53.6 µM (active),83.6 µM (active),82.8 µM (active),79.8 µM (active),–,–,–
O=c1[nH]cc(F)c(=O)[nH]1,inactive,–,inactive,inactive,inactive,inactive,inactive,inactive,inactive,1.52 µM (active),–,–,–,–,–,–,1.06 µM (active),–,–
CN1CCCC1=O,inactive,inactive,inactive,inactive,inactive,inactive,inactive,inactive,inactive,–,inactive,–,–,–,–,–,–,–,–
CC1=C(/C=C/C(C)=C/C=C/C(C)=C/CO)C(C)(C)CCC1,inactive,inactive,inactive,–,inactive,–,inactive,–,–,56.3 µM (active),–,–,90.6 µM (active),81.6 µM (active),113 µM (active),85.8 µM (active),–,–,–
Cc1cc(=O)[nH]c(=S)[nH]1,inactive,inactive,inactive,inactive,inactive,inactive,inactive,inactive,inactive,–,inactive,–,–,–,–,–,–,–,–
Cc1ccccc1Cl,inactive,inactive,inactive,inactive,inactive,inactive,inactive,inactive,inactive,–,inactive,–,–,–,–,–,–,–,–
CCOc1ccc2c(c1)C(C)=CC(C)(C)N2,inactive,inactive,inactive,inactive,inactive,inactive,inactive,inactive,inactive,–,inactive,–,–,–,–,–,–,–,–
CCCCOC(=O)CCCCCCCCC(=O)OCCCC,inactive,inactive,inactive,inactive,inactive,inactive,inactive,inactive,inactive,–,inactive,–,–,–,–,–,–,–,–
Cc1cccc(Nc2cc(Cl)nc(SCC(=O)O)n2)c1C,inactive,inactive,inactive,inactive,inactive,inactive,inactive,inactive,inactive,–,inactive,–,–,–,–,–,–,–,–
OC[C@@H](O)[C@@H](O)[C@H](O)[C@H](O)CO,inactive,inactive,inactive,inactive,inactive,inactive,inactive,inactive,inactive,–,inactive,–,–,–,–,–,–,–,–
Cc1ccc(C(C)C)c(O)c1,inactive,inactive,inactive,inactive,inactive,inactive,inactive,inactive,inactive,–,inactive,–,–,–,–,–,–,–,–
CCCCCC(=O)O,inactive,inactive,inactive,inactive,inactive,inactive,inactive,inactive,inactive,–,inactive,–,–,–,–,–,–,–,–
FC(F)(F)C(F)(F)C(F)(F)C(F)(F)C(F)(F)C(F)(F)CCI,inactive,inactive,inactive,inactive,inactive,inactive,inactive,inactive,inactive,–,inactive,–,–,–,–,–,–,–,–
CC(C)c1ccc(C(=O)N=C(N)N)cc1S(C)(=O)=O,inactive,inactive,inactive,inactive,inactive,inactive,inactive,inactive,inactive,–,inactive,–,–,–,–,–,–,–,–
COc1ccc(S(=O)(=O)N2C(=O)[C@@](c3ccccc3OC)(N3C[C@H](O)C[C@H]3C(=O)N(C)C)c3cc(Cl)ccc32)c(OC)c1,inactive,–,–,–,inactive,–,inactive,–,–,–,inactive,–,92.4 µM (active),63 µM (active),78.1 µM (active),68.6 µM (active),86.2 µM (active),93.2 µM (active),–
O=C(N[C@@H](Cc1ccccc1)[C@@H](O)C(=O)N1C[C@@H](O)[C@@H](O)C1)c1cc2cc(Cl)ccc2[nH]1,inactive,inactive,inactive,inactive,inactive,inactive,–,inactive,inactive,91.7 µM (active),–,–,–,–,–,–,–,–,86.4 µM (active)
